# Laboratory results from PubChem BioAssay AID362 (NMMLSC, 2006).
# Among all 4,300 compounds or so, about 60 (1%) were called active. For the sample, actives were picked, then their nearest neighbours and some compounds at random. Values without a mark were called inactive.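 Rule for the calls: active = inhibition of labelled peptide binding to the formyl peptide receptor of at least 65%; inactive = the rest.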
# Target: fMet-Leu-Phe receptor (Homo sapiens) (UniProt P21462)
# Test: small-molecule ligands of human FPR – U937-FPR cells, fMLFK-FITC, flow cytometry, primary screen (AID 362);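 for inhibition: plate controls were buffer control wells for no effect and unlabeled fMLFF blocking peptide for full effect; higher means less cell fluorescence so more probe displaced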
# Details: fMLFK-FITC displacement; hits give high values, concentration not given here
# Sequence of fMet-Leu-Phe receptor (Homo sapiens) (P21462 whole entry, looked up): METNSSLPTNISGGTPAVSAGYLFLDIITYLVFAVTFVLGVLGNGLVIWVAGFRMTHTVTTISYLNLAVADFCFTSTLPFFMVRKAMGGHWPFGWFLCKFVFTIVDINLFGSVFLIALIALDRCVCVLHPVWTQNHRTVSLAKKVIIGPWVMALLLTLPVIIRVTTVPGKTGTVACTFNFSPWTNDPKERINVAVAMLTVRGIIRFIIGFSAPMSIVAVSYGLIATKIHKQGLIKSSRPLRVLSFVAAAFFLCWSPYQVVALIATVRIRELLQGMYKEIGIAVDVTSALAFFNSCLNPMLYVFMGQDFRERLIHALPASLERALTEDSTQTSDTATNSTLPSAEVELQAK
row,SMILES,inhibition
1,Cc1ccc(C(=O)C2=C(N)OC3=C(C(=O)CC(C)(C)C3)C2c2ccccc2Cl)cc1 (stereo not drawn),inactive
2,CCCOCCOC(=O)C1=C(C)NC2=C(C(=O)C(C(=O)OC)C(C)C2)C1c1ccc(C)o1 (stereo not drawn),53.7%
3,CCCc1cc2c(=O)c(-c3nc(C)cs3)coc2cc1OC(C)=O,inactive
4,CCOC(=O)c1c(-c2ccc(OC)cc2)csc1NC(=O)C1CCCCC1C(=O)O (stereo not drawn),3%
5,CCCCN(C)Cc1c(O)ccc2c3c(c(=O)oc12)CCC3,9.8%
6,O=C(O)c1cccc2c1NC(C(=O)O)C1CC=CC21 (stereo not drawn),4.5%
7,CCC(C)C(NC(=O)C(CC(=O)OCc1ccccc1)NC(=O)OC(C)(C)C)C(=O)NC(Cc1ccccc1)C(N)=O (stereo not drawn),inactive
8,COc1cc(C2C(C(=O)OC3CCCCC3)=C(C)NC3=C2C(=O)CC(c2ccc(Cl)cc2)C3)ccc1OC(C)=O (stereo not drawn),7%
9,CCOCCOC(=O)C1=C(C)NC2=C(C(=O)C(C(=O)OC)C(C)C2)C1c1ccc(OC)c(O)c1 (stereo not drawn),23.5%
10,Cc1sc(NC(=O)C2C3CCC(C3)C2C(=O)O)c(C(N)=O)c1-c1ccc(C(C)(C)C)cc1 (stereo not drawn),82% (active)
11,O=C(CSc1nc2ccccc2c(=O)n1CC1CCC(C(=O)NCc2ccccc2Cl)CC1)NC1CCCC1 (stereo not drawn),4.5%
12,N#CC1=C(SCC(=O)Nc2ccc(Cl)cc2)NC(=O)C(C#N)C12CCCCC2 (stereo not drawn),52.1%
13,CCOc1ccccc1C(=O)NC1(C(F)(F)F)C(=O)Nc2c1c(=O)[nH]c(=O)n2-c1ccc(C)cc1 (stereo not drawn),65.3% (active)
14,O=C(CSc1nc(-c2ccccc2)nc2c1CCCC2)N1CCOCC1,inactive
15,CCCc1cc2c(=O)c(-c3ccc(C(=O)OCC)o3)coc2cc1OC(C)=O,16.9%
16,O=C(CCCN1C(=O)c2cccc3cccc(c23)C1=O)N1CCC(CN2C(=O)c3cccc4cccc(c34)C2=O)CC1,inactive
17,CC(C)(C)c1cc(NS(=O)(=O)c2ccc([N+](=O)[O-])cc2)cc(C(C)(C)C)c1O,68% (active)
18,Cc1ccc(C2C3=C(CC(C)(C)CC3=O)Nc3[nH]n(-c4ccccc4)c(=O)c32)cc1 (stereo not drawn),65.6% (active)
19,CSc1nc(OCC(=O)c2ccc(Cl)cc2)c2c3c(sc2n1)CCCC3,inactive
20,CCOc1ccc(C2C(C(=O)OC3CCCCC3)=C(C)NC3=C2C(=O)CCC3)cc1OC (stereo not drawn),20.2%
21,CCOc1cc(C(C2=C(O)CC(C)(C)CC2=O)C2=C(O)CC(C)(C)CC2=O)ccc1OC(=O)c1cccc(OC)c1,80.2% (active)
22,COc1cc2c(C(=O)NCCc3ccc(Cl)cc3)cn(CC(C)C)c(=O)c2cc1OC,inactive

row,SMILES,inhibition
1,CCOC(=O)c1cc2c(=O)n3ccccc3nc2n(CC(C)C)c1=NC(=O)c1ccc(C(F)(F)F)cc1,inactive
2,CCCOc1ccc(C(=O)CCNC(C(=O)O)C(C)C)cc1 (stereo not drawn),inactive
3,O=C(C1CCC(CNS(=O)(=O)c2ccc(Br)s2)CC1)N1CCC(Cc2ccccc2)CC1 (stereo not drawn),inactive
4,COc1cc(C2C(C(=O)OC3CCCCCC3)=C(C)NC3=C2C(=O)CCC3)cc([N+](=O)[O-])c1O (stereo not drawn),69.7% (active)
5,CCN(C(=O)c1ccc(F)cc1)c1ccc(C(O)(C(=O)OC)C(F)(F)F)cc1 (stereo not drawn),inactive
6,CC1(C)CC(=O)C(C(c2ccc(Br)cc2)C2C(=O)CC(C)(C)CC2=O)C(=O)C1,74.7% (active)
7,CCCN(CCC)CCNC(=O)c1cn(CC(C)C)c(=O)c2cc(OC)c(OC)cc12,inactive
8,COc1ccc(N(CC(=O)N2CC3CC(C2)c2cccc(=O)n2C3)S(=O)(=O)c2c(C)noc2C)cc1 (stereo not drawn),inactive
9,COCCOC(=O)C1=C(C)NC2=C(C(=O)C(C(=O)OC)C(C)C2)C1c1ccc(OC)cc1 (stereo not drawn),16.7%
10,CCOC(=O)CSc1nc2ccccc2c(=O)n1CC1CCC(C(=O)NCCc2ccccc2)CC1 (stereo not drawn),inactive
11,COc1ccc(C2/C(=C(\O)c3ccc(F)cc3)C(=O)C(=O)N2CCCCCC(=O)O)c(OC)c1 (stereo not drawn),23.3%
12,CCc1cc2c(=O)c(Oc3ccccc3)c(C(F)(F)F)oc2cc1O,70.8% (active)
13,CCN(Cc1ccccc1)Cc1c(O)ccc2c(=O)c(Oc3ccc(OC)cc3)c(C(F)(F)F)oc12,inactive
14,CCOC(=O)c1c(NC(=O)C2CCCCC2C(=O)O)sc(C)c1-c1ccc(Cl)cc1 (stereo not drawn),77.1% (active)
15,CC(=O)N1c2ccc(S(=O)(=O)N(CC(C)C)CC(C)C)cc2CC1C (stereo not drawn),inactive
16,COc1ccc(N2C(=O)C3C4C=CC(C4)C3C2=O)cc1OC (stereo not drawn),inactive
17,CCCc1ccc(Oc2c(C(F)(F)F)oc3cc(OC(C)=O)ccc3c2=O)cc1,46.4%
18,CCOC(=O)c1c(NC(=O)C2CCCCC2C(=O)O)sc2c1CCC(C(C)(C)C)C2 (stereo not drawn),71.7% (active)
19,CCOc1cc(C2C3=C(CC(C)(C)CC3=O)OC3=C2C(=O)CC(C)(C)C3)ccc1OC(=O)c1cccc(OC)c1,inactive
20,COc1ccc(C2/C(=C(/O)c3ccc(C)cc3)C(=O)C(=O)N2CC(C)C)c(OC)c1 (stereo not drawn),52.9%
21,CCOc1cc(C2C3=C(CC(C)(C)CC3=O)OC3=C2C(=O)CC(C)(C)C3)ccc1OC(=O)c1cccc(C)c1,inactive
22,CCCOC(=O)C1=C(C)NC2=C(C(=O)C(C(=O)OC)C(C)C2)C1c1ccc(N(C)C)cc1 (stereo not drawn),23.6%

row,SMILES,inhibition
1,CCN(CC)CCOC(=O)NCC1CC(C(C)=O)C1(C)C (stereo not drawn),8.3%
2,O=S(=O)(c1ccc(-c2csc(=Nc3cccc4ccccc34)n2CCCCO)cc1)N1CCCCC1,inactive
3,COC(=O)c1c(-c2ccc(C)c(C)c2)csc1NC(=O)C1CCCCC1C(=O)O (stereo not drawn),22.4%
4,CC1CC(C)CN(C(=O)c2cn(C3CCCC3)c(=O)c3c2c2ccccc2n3C)C1 (stereo not drawn),inactive
5,O=C(O)C1C2C=CC(C2)C1C(=O)NCC1CCCO1 (stereo not drawn),2.4%
6,CC(C)(C)c1cc(NS(=O)(=O)c2ccccc2[N+](=O)[O-])cc(C(C)(C)C)c1O,9.2%
7,CC1(C)CC(=O)C2=C(C1)Nc1[nH]n(-c3ccccc3)c(=O)c1C2c1cccs1 (stereo not drawn),50.9%
8,COc1c(O)ccc(C2Nc3ccc4ccccc4c3C3=C2C(=O)CC(C)(C)C3)c1[N+](=O)[O-] (stereo not drawn),15.3%
9,O=C(NC1(C(F)(F)F)C(=O)Nc2c1c(=O)[nH]c(=O)n2-c1ccc(F)cc1)c1ccccc1Cl (stereo not drawn),11%
10,N#CC1=C(SCC(=O)Nc2ccc(Br)cc2)NC(=O)C(C#N)C12CCCCC2 (stereo not drawn),79.2% (active)
11,CC1(C)CC(=O)C2=C(C1)Nc1ncnn1C2c1cccc([N+](=O)[O-])c1 (stereo not drawn),inactive
12,CCOC(=O)c1c(NC(=O)C2CCCCC2C(=O)O)sc(C)c1-c1ccc(F)cc1 (stereo not drawn),57.3%
13,CCCCOc1cc(OCCCC)c2c3c(c(=O)oc2c1)CCCC3,inactive
14,CCN(CC)CC(=O)N1CCCc2c1c(=O)oc1ccc(OC(C)=O)cc21,inactive
15,COc1ccccc1-c1c(C(F)(F)F)oc2cc(OC(=O)C(C)C)ccc2c1=O,92% (active)
16,CCOC(=O)c1cccc(N2C(=O)C3C(C2=O)C2C=CC3C23CC3)c1 (stereo not drawn),5.1%
17,CCOc1cc2c(C(=O)O)cn(CC(C)C)c(=O)c2cc1OCC,70% (active)
18,COC(=O)c1c(-c2ccccc2)csc1NC(=O)C1CCCCC1C(=O)O (stereo not drawn),inactive
19,CCCOC(=O)c1c(NC(=O)C2C3C=CC(C3)C2C(=O)O)sc2c1CCCC2 (stereo not drawn),inactive
20,COC(=O)CC/C(O)=C1\C(=O)CC(C)(C)CC1=NCCc1ccc(OC)c(OC)c1,3.2%
21,CC1CCc2c(sc(NC(=O)C3CCCCC3C(=O)O)c2C(=O)OC(C)C)C1 (stereo not drawn),3%
22,COC(=O)C1C(=O)C2=C(CC1C)NC(C)=C(C(=O)OCCOC(C)C)C2c1ccc(N(C)C)cc1 (stereo not drawn),79.4% (active)

row,SMILES,inhibition
1,COC(=O)c1c(-c2cc(C)ccc2C)csc1NC(=O)C1CCCCC1C(=O)O (stereo not drawn),40.4%
2,COc1cc(C2C3=C(CC(C)(C)CC3=O)OC3=C2C(=O)CC(C)(C)C3)ccc1OC(=O)c1cccc(C)c1,12.3%
3,CCOC(=O)C1CCC(CN(Cc2ccccc2C)S(=O)(=O)c2cccc(C(F)(F)F)c2)CC1 (stereo not drawn),inactive
4,CCCCOc1cc(OCCCC)c2c3c(c(=O)oc2c1)CCC3,92.8% (active)
5,CC1(C)CC(=O)C2=C(C1)Nc1ncnn1C2c1ccc(OCc2ccccc2)cc1 (stereo not drawn),7.5%
6,CCOc1ccc2c(=O)c(Oc3ccccc3)c(C(F)(F)F)oc2c1,inactive
7,CCOC(=O)c1c(NC(=O)C2CCCCC2C(=O)O)sc(C)c1-c1ccc(C(C)(C)C)cc1 (stereo not drawn),29.4%
8,N#CCCN(C(=O)c1cc(Cl)ccc1NS(=O)(=O)c1cccc2nsnc12)C1CCCCC1,73% (active)
9,CCc1cc2c(=O)c(-c3nc4ccccc4n3C)c(C(F)(F)F)oc2cc1O,inactive
10,CCOC(=O)c1c(-c2ccc(C)cc2)csc1NC(=O)C1CCCCC1C(=O)O (stereo not drawn),15.5%
11,COc1ccc(C(=O)COC(=O)C(CC(C)C)N2C(=O)c3ccccc3C2=O)cc1 (stereo not drawn),inactive
12,COc1ccccc1C1/C(=C(\O)c2ccc(F)cc2)C(=O)C(=O)N1CCCCCC(=O)O (stereo not drawn),11.2%
13,CCCCCCOC(=O)C1=C(C)NC(=O)NC1c1cc(OC)c(O)c(OC)c1 (stereo not drawn),inactive
14,CCOC(=O)C1CCC(CN(Cc2ccc(Cl)cc2)S(=O)(=O)c2ccc([N+](=O)[O-])cc2)CC1 (stereo not drawn),inactive
15,COc1cc2c(C(=O)O)cn(CC(C)C)c(=O)c2cc1OC,inactive
16,CCOC(=O)c1c(NC(=O)C2C3C=CC(C3)C2C(=O)O)sc2c1CCCCCC2 (stereo not drawn),16.4%
17,CCc1cc2c(=O)c(Oc3ccccc3)c(C(F)(F)F)oc2cc1OC(C)=O,121% (active)
18,O=C(CSc1nc2ccccc2c(=O)n1CC1CCC(C(=O)NCc2ccco2)CC1)NCCC1=CCCCC1 (stereo not drawn),7.9%
19,O=C(CSc1nc(-c2ccccc2)nc2c1CCCC2)N1CCCCC1,86.8% (active)
20,CCCCNC(=O)C1CCN(S(=O)(=O)N(CC(C)C)CC(C)C)CC1,inactive
21,CC1(C)CC(=O)C2=C(C1)OC(N)=C(C#N)C2c1ccc(Cl)cc1 (stereo not drawn),7.6%
22,CC(C)C(C(=O)O)N1C(=O)c2cccc([N+](=O)[O-])c2C1=O (stereo not drawn),17.7%
